About 79,000 compounds went through this panel and 15% of them were active in at least one assay; those are over-represented in the sample as a whole. A number with no mark means an inactive call. Calls of active or inactive are those of the source. No stated cut-off is given here; in the data, active means growth inhibition above about 70%; inactive means the rest.
Assay: NCI Yeast Anticancer Drug Screen. Data for the cln2 rad14 strain (AID 165);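 further: 0% = growth equal to vehicle treated cultures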
Settings: S. cerevisiae cln2 rad14 strain, at 50.0 µM, active compounds read high
Experimental: Growth inhibition of yeast strains with defined genetic alterations is measured as a screen for potential anti-cancer activity. Selected strains with alterations in DNA damage repair or cell cycle control were exposed to compounds and growth inhibition was measured relative to vehicle treated controls. The strain used in this assay is cln2 rad14

| Structure (SMILES) | growth inhibition |
| --- | --- |
| O=C1C(O)=C(c2ccccc2)C(=O)N1Cc1ccccc1 | -39% |
| O=[N+]([O-])c1ccc(N=CNc2ccc([N+](=O)[O-])cc2)cc1 | -12% |
| Nc1nc(N)c(N=Nc2ccc(C(=O)O)c(O)c2)c(N)n1 | 12.8% |
| O=C(N/N=C\c1ccccn1)Nc1ccc(N=Nc2ccccc2)cc1 | -3.9% |
| COc1ccc2cc1Oc1ccc(cc1)C[C@@H]1c3cc(c(OC)cc3CCN1C)Oc1c(OC)c(OC)cc3c1[C@@H](C2)N(C)CC3 | -2.7% |
| CCCn1c(C)nc2cc(C(F)(F)F)cc(N)c21 | -35.4% |
| Cc1c2c(c(C)c3c1C(=O)c1cc4c(cc1C3=O)OCO4)OC(C)O2 | -28.4% |
| Cc1ccc(S/C=C/C(=O)Nc2ccccc2)cc1 | 43.1% |
| O=c1[nH]c2ccccc2c(N=Cc2ccccc2)c1-c1ccccc1 | -26.8% |
| CN(Cc1c(O)ccc2ccccc12)Cc1c[nH]c2ccccc12 | -46.5% |
| CC(=O)O[C@H]1C(=O)[C@]2(C)[C@@H](OC(=O)OCCC(O)CO)C[C@H]3OC[C@@]3(OC(C)=O)[C@H]2[C@H](OC(=O)c2ccccc2)[C@]2(O)C[C@H](OC(=O)[C@H](O)[C@@H](NC(=O)c3ccccc3)c3ccccc3)C(C)=C1C2(C)C (stereo not given in full) | 3.95% |
| O=c1[nH]c(=S)[nH]c2c1CCC2 | 21.4% |
| CC12C=CC(=O)C=C1CCC1C3CC(F)C(O)(C(=O)CO)C3(C)CC(O)C12F (stereo not given) | 25.2% |
| C=C(C)c1nc(C#N)c(N)o1 | 4.5% |
| CCOC(=O)NC(=S)NC(C)c1ccccc1 (stereo not given) | -8.85% |
| C=CCc1cccc(CC=C)c1OCCN(CC)CC | 10.2% |
| COC(=O)C(C(=O)C(=O)Nc1ccc(C)cc1)c1nc2ccc([N+](=O)[O-])cc2[nH]c1=O (stereo not given) | -3.95% |
| O=S(=O)([N-]c1nc2ccccc2nc1-[n+]1ccccc1)c1ccccc1 | -7.25% |
| C=C(CC(=O)OC)C(=O)OC | 7.8% |
| O=C1NC2(CCCCC2)N=C2C(Cl)CCCC12Cl (stereo not given) | 21% |

| Structure (SMILES) | growth inhibition |
| --- | --- |
| c1ccc2c(c1)OP1(=NP3(=NP4(=NP5(=N1)Oc1ccccc1-c1ccccc1O5)Oc1ccccc1-c1ccccc1O4)Oc1ccccc1-c1ccccc1O3)Oc1ccccc1-2 | -4.1% |
| CC1(C)C2CC(=O)C1(C)C(OCc1ccccc1)C2 (stereo not given) | 22.1% |
| NC(=O)/N=C/c1c(O)c2ccccc2oc1=O | -3.35% |
| CC(=O)Nc1ccc(N(C)C)c(C)c1 | -7.75% |
| N/N=C(\Cc1ccccc1)NN=C(N)N | 20.1% |
| COC1C2C[C@@H](O)CCC2C(C(=O)OCCl)C[C@H]1O (stereo not given in full) | -27.2% |
| COc1ccc(CCNC(=O)C(Sc2ccccn2)c2ccccc2)cc1OC (stereo not given) | 23.1% |
| O=C(Nc1ccc(Br)cc1)OCC1CC2C=CC1C2 (stereo not given) | 42% |
| CCCCCCCCCCCCCCCC[N+](C)(C)CC#CCCl | 98.7% (active) |
| C(=C\c1cccc2ccccc12)/c1ccc(-c2ccccc2)cc1 | 12.1% |
| COc1ccc(NC(=S)NN)cc1 | -6% |
| N#Cc1ccc(Cl)cc1C#N | 7.65% |
| CCOC(=O)/C(F)=C/c1cccc(C)c1 | -4.7% |
| COc1ccc(Cc2cc3c(cc2OCCOC(C)=O)OCO3)cc1 | 0.05% |
| CC1(C)OC(=O)C=C([O-])O1.CC1(C)OC(=O)C=C([O-])O1.CC[O-].CC[O-].[Ti+4] | -8.95% |
| Cc1cc2c(c([N+](=O)[O-])c1C)C(=O)C(Br)=C(Br)C2=O | 34.7% |
| COc1cc(C2=N/C(=C\c3cc(Cl)cc(Cl)c3O)C(=O)O2)cc(OC)c1OC | -12.6% |
| ClCCOCOc1ccc2ccccc2c1 | 16.7% |
| C=C(Br)CN1CCC2(c3ccccc3)C(=O)C([Se]c3ccccc3)CCC12 (stereo not given) | -7.25% |
| O=C1NC2(CCN(CCc3ccccc3)CC2)Oc2ccccc21 | 17.6% |
